From PubChem BioAssay (NCATS)
Records with an inconclusive call do not appear. Entries that show only a call come without a potency. Active and inactive are the calls of the source. Calls follow the shape of the dose curve; as a rule, active = well fitted inhibition curve with a large enough effect; inconclusive = small, poorly fitted or top-dose-only effect; inactive = flat fitted curve, though single readings scatter.

Experiments:
[1] = qHTS profiling for inhibitors of Plasmodium falciparum proliferation (AID 504749); also: nearly all actives have a fitted effect of over 60% in size; settings: P. falciparum in erythrocytes, SYBR Green DNA, 72 h
Outline: (§1)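 P. falciparum-infected erythrocytes (0.3% parasitemia, 2.5% hematocrit) incubated with compound 72 h at 37 C, 5% CO2. Parasite DNA detected by SYBR Green after lysis, overnight at room temperature; normalised to 0.29 uM artemisinin and DMSO.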

[2] = tested on: 3D7; experiment: as above; settings: P. falciparum in erythrocytes, SYBR Green DNA, 72 h; series mostly up to 28.7 µM
Outline: as §1

[3] = tested on: 7G8; experiment: as above; settings: P. falciparum in erythrocytes, SYBR Green DNA, 72 h; series mostly up to 28.7 µM
Outline: as §1

[4] = tested on: AA1029; experiment: as above; settings: P. falciparum in erythrocytes, SYBR Green DNA, 72 h; series mostly up to 28.7 µM
Outline: as §1

[5] = tested on: AS120; experiment: as above; settings: P. falciparum in erythrocytes, SYBR Green DNA, 72 h; series mostly up to 28.7 µM
Outline: as §1

[6] = tested on: ATS189; experiment: as above; settings: P. falciparum in erythrocytes, SYBR Green DNA, 72 h; series mostly up to 28.7 µM
Outline: as §1

[7] = tested on: ATS95; experiment: as above; settings: P. falciparum in erythrocytes, SYBR Green DNA, 72 h; series mostly up to 28.7 µM
Outline: as §1

[8] = tested on: C2A; experiment: as above; settings: P. falciparum in erythrocytes, SYBR Green DNA, 72 h; series mostly up to 28.7 µM
Outline: as §1

[9] = tested on: CP185; experiment: as above; settings: P. falciparum in erythrocytes, SYBR Green DNA, 72 h; series mostly up to 28.7 µM
Outline: as §1

[10] = tested on: CP191; experiment: as above; settings: P. falciparum in erythrocytes, SYBR Green DNA, 72 h; series mostly up to 28.7 µM
Outline: as §1

[11] = tested on: CP192; experiment: as above; settings: P. falciparum in erythrocytes, SYBR Green DNA, 72 h; series mostly up to 28.7 µM
Outline: as §1

[12] = at 28.7 µM (top of the series), parasite line A
[13] = at 28.7 µM (top of the series), parasite line B
Potency is read from the fitted curve at half-maximal effect.

SMILES	activity, negative = inhibition [1, 12]	activity, negative = inhibition [1, 13]	Potency [2]	Potency [3]	Potency [4]	Potency [5]	Potency [6]	Potency [7]	Potency [8]	Potency [9]	Potency [10]	Potency [11]	Potency ([1]; parasite line A)	Potency ([1]; parasite line B)	activity, negative = inhibition ([1]; at 12.8 µM (top of the series), parasite line A)	activity, negative = inhibition ([1]; at 12.8 µM (top of the series), parasite line B)
O=C1CN=C(c2ccccc2)c2cc([N+](=O)[O-])ccc2N1	0.461% (inactive)	15.1% (inactive)	inactive	inactive	inactive	inactive	inactive	inactive	inactive	inactive	inactive	inactive	–	–	–	–
O=C1Nc2ccc(Cl)cc2C(c2ccccc2)=NC1O (stereo not given)	-1.71% (inactive)	3.16% (inactive)	inactive	inactive	inactive	inactive	inactive	inactive	inactive	inactive	inactive	inactive	–	–	–	–
COP(=S)(OC)SCN1C(=O)c2ccccc2C1=O	6.4% (inactive)	1.71% (inactive)	inactive	inactive	inactive	inactive	inactive	inactive	inactive	inactive	inactive	inactive	–	–	–	–
COP(=S)(OC)Oc1ccc(S(=O)(=O)N(C)C)cc1	14.2% (inactive)	1.31% (inactive)	inactive	inactive	inactive	inactive	inactive	inactive	inactive	inactive	inactive	inactive	–	–	–	–
Nc1nc(N)nc(NC2CC2)n1	-13.5% (inactive)	1.17% (inactive)	inactive	inactive	inactive	inactive	inactive	inactive	inactive	inactive	inactive	inactive	–	–	–	–
Oc1ccc(Cl)cc1	0.659% (inactive)	-12.9% (inactive)	inactive	inactive	inactive	inactive	inactive	inactive	inactive	inactive	inactive	inactive	–	–	–	–
CCC1(c2ccccc2)C(=O)N(COC)C(=O)N(COC)C1=O	4.41% (inactive)	7.29% (inactive)	inactive	inactive	inactive	inactive	inactive	inactive	inactive	inactive	inactive	inactive	–	–	–	–
NCCc1ccc(O)cc1	8.86% (inactive)	7.85% (inactive)	inactive	inactive	inactive	inactive	inactive	inactive	inactive	inactive	inactive	inactive	–	–	–	–
CCCCCCC(=O)CCCCCC/C=C/C[C@@H](O)[C@H](O)[C@@](N)(CO)C(=O)O	16.1% (inactive)	7.92% (inactive)	inactive	inactive	inactive	inactive	inactive	inactive	inactive	inactive	inactive	inactive	–	–	–	–
CN1CCC(O)(c2ccc(F)cc2)C(C(=O)c2ccc(F)cc2)C1 (stereo not given)	-7.61% (inactive)	-4.09% (inactive)	inactive	inactive	inactive	inactive	inactive	inactive	inactive	inactive	inactive	inactive	–	–	–	–
Cc1nnc2n1-c1ccc(Cl)cc1C(c1ccccc1)=NC2	-6.67% (inactive)	6.11% (inactive)	–	–	inactive	inactive	–	–	inactive	inactive	inactive	inactive	–	–	–	–
O=C1c2ccccc2C(=O)c2ccccc21	-2.68% (inactive)	6.43% (inactive)	–	5.01 µM (active)	inactive	inactive	–	inactive	inactive	inactive	–	inactive	–	–	–	–
Clc1cccc(SC2CCNCC2)n1	12.4% (inactive)	2.53% (inactive)	inactive	–	inactive	inactive	inactive	inactive	inactive	inactive	inactive	inactive	–	–	–	–
C=C(C)[C@H]1CN[C@H](C(=O)O)[C@H]1CC(=O)O	3.91% (inactive)	11.4% (inactive)	inactive	–	inactive	inactive	inactive	inactive	inactive	inactive	inactive	inactive	–	–	–	–
c1ccc2c(c1)sc1ccccc12	-4.2% (inactive)	–	inactive	inactive	inactive	inactive	inactive	inactive	inactive	inactive	inactive	inactive	–	–	–	–
CN1C[C@H](C(=O)N[C@]2(C)O[C@@]3(O)[C@@H]4CCCN4C(=O)[C@H](Cc4ccccc4)N3C2=O)C=C2c3cccc4[nH]cc(c34)C[C@H]21	–	–	0.891 µM (active)	0.0794 µM (active)	1 µM (active)	0.562 µM (active)	3.16 µM (active)	0.708 µM (active)	3.55 µM (active)	3.98 µM (active)	1.58 µM (active)	8.49 µM (active)	1.41 µM (active)	1.58 µM (active)	–	–
O=C1Nc2ccc(Cl)cc2C(c2ccccc2Cl)=NC1O (stereo not given)	2.17% (inactive)	-14% (inactive)	inactive	inactive	inactive	inactive	inactive	–	inactive	inactive	inactive	inactive	–	–	–	–
CC(C)(C)NCC(O)c1cc(Cl)c(N)c(C(F)(F)F)c1 (stereo not given)	–	–	inactive	4.47 µM (active)	7.94 µM (active)	5.62 µM (active)	7.08 µM (active)	–	10 µM (active)	10 µM (active)	4.47 µM (active)	inactive	14.1 µM (active)	4.47 µM (active)	–	–
CCOP(=S)(OCC)Oc1ccc2c(C)c(Cl)c(=O)oc2c1	–	-25.9% (inactive)	–	–	–	–	–	–	inactive	–	–	inactive	–	–	–	–

SMILES	activity, negative = inhibition [1, 12]	activity, negative = inhibition [1, 13]	Potency [2]	Potency [3]	Potency [4]	Potency [5]	Potency [6]	Potency [7]	Potency [8]	Potency [9]	Potency [10]	Potency [11]	Potency ([1]; parasite line A)	Potency ([1]; parasite line B)	activity, negative = inhibition ([1]; at 12.8 µM (top of the series), parasite line A)	activity, negative = inhibition ([1]; at 12.8 µM (top of the series), parasite line B)
CCC(C)(C)c1ccc(O)cc1	2.92% (inactive)	14.5% (inactive)	inactive	inactive	inactive	inactive	inactive	–	inactive	inactive	inactive	inactive	–	–	–	–
CN1C(=O)C(O)N=C(c2ccccc2)c2cc(Cl)ccc21 (stereo not given)	4.85% (inactive)	–	inactive	inactive	inactive	inactive	inactive	inactive	inactive	inactive	inactive	inactive	–	–	–	–
CN1C(=O)NC(=O)C(C)(C2=CCCCC2)C1=O (stereo not given)	–	7.06% (inactive)	inactive	inactive	inactive	inactive	inactive	inactive	inactive	inactive	inactive	inactive	–	–	–	–
COc1ccc2c(c1)C13CCCC[C@@H]1C(C2)N(C)CC3 (stereo not given in full)	4.6% (inactive)	-5.63% (inactive)	inactive	4.47 µM (active)	–	inactive	inactive	–	inactive	–	inactive	inactive	–	–	–	–
COc1ccc2c(c1OC)C(=O)O[C@H]2[C@@H]1c2cc3c(cc2CCN1C)OCO3	–	–	–	–	–	–	–	–	–	–	–	inactive	–	–	–	–
CC(C)(C)NCC(O)c1ccccc1Cl (stereo not given)	-1.78% (inactive)	–	inactive	11.2 µM (active)	–	–	–	–	inactive	–	inactive	inactive	–	–	–	–
NNc1ccccc1	7.49% (inactive)	–	inactive	inactive	inactive	inactive	inactive	inactive	inactive	inactive	inactive	inactive	–	–	–	–
O=C(N/N=C/c1ccc([N+](=O)[O-])o1)c1cc([N+](=O)[O-])cc([N+](=O)[O-])c1O	–	–	0.891 µM (active)	inactive	0.1 µM (active)	0.141 µM (active)	0.316 µM (active)	–	0.0178 µM (active)	0.0631 µM (active)	0.178 µM (active)	–	0.447 µM (active)	0.0708 µM (active)	–	–
Nc1ccc([As](=O)(O)O)cc1	-20% (inactive)	-5.31% (inactive)	inactive	–	inactive	inactive	inactive	inactive	inactive	inactive	inactive	inactive	–	–	–	–
Clc1ccc(C(c2ccc(Cl)cc2)C(Cl)(Cl)Cl)cc1	4.12% (inactive)	–	–	8.91 µM (active)	inactive	inactive	–	inactive	inactive	inactive	–	inactive	–	–	–	–
CCOC(=O)CC(SP(=S)(OC)OC)C(=O)OCC (stereo not given)	10.2% (inactive)	-3.96% (inactive)	inactive	inactive	inactive	inactive	inactive	inactive	inactive	inactive	inactive	inactive	–	–	–	–
C=CCN1C[C@H](C)N([C@H](c2ccc(C(=O)N(CC)CC)cc2)c2cccc(OC)c2)C[C@H]1C	–	–	–	5.01 µM (active)	–	–	–	–	–	–	–	inactive	10 µM (active)	–	–	–
NC(=O)c1cc([N+](=O)[O-])cc([N+](=O)[O-])c1	–	-21.3% (inactive)	–	–	inactive	inactive	–	inactive	inactive	–	–	inactive	7.94 µM (active)	–	–	–
COc1c2c(cc3c1OCO3)CCN(C)C2	–	–	inactive	inactive	inactive	inactive	inactive	inactive	inactive	inactive	inactive	inactive	–	–	4.79% (inactive)	6.97% (inactive)
COC(=O)C(c1ccccc1)C1CCCCN1 (stereo not given)	10.8% (inactive)	13.8% (inactive)	inactive	–	inactive	inactive	inactive	inactive	inactive	inactive	inactive	inactive	–	–	–	–
NC(=O)CS(=O)C(c1ccccc1)c1ccccc1 (stereo not given)	11.3% (inactive)	9.97% (inactive)	inactive	–	inactive	inactive	inactive	inactive	inactive	inactive	inactive	inactive	–	–	–	–
COC1CC(=C(c2cccs2)c2cccs2)C[N+](C)(C)C1 (stereo not given)	–	–	11.2 µM (active)	10 µM (active)	12.6 µM (active)	15.8 µM (active)	8.91 µM (active)	–	–	6.31 µM (active)	5.01 µM (active)	–	3.98 µM (active)	4.47 µM (active)	–	–
O=C1c2ccccc2C(=O)C1C(=O)C(c1ccccc1)c1ccccc1	4.21% (inactive)	-28% (inactive)	–	–	inactive	–	inactive	inactive	inactive	inactive	inactive	inactive	–	–	–	–
